± gives the standard deviation of the averaged measurements.
Key:
Assay in all cases: cell viability (% of vehicle); higher = less cytotoxic
Conditions in all cases: 10 µM; 72 h
[1] = test system: HCI01 (cells of a triple-negative basal-like breast cancer xenograft)
[2] = test system: HCI03 (cells of an ER-positive luminal breast cancer xenograft)
[3] = test system: HCI09 (cells of a triple-negative luminal androgen receptor type breast cancer xenograft)
[4] = test system: HCI11 (cells of an ER-positive luminal breast cancer xenograft)
[5] = test system: HCI13 (cells of an ER-positive luminal breast cancer xenograft)
[6] = test system: HCI16 (cells of a triple-negative basal-like breast cancer xenograft)
[7] = test system: UCD52 (cells of a triple-negative basal-like breast cancer xenograft)
[8] = test system: WHIM2 (cells of a triple-negative basal-like breast cancer xenograft)
[9] = test system: WHIM30 (cells of a triple-negative basal-like breast cancer xenograft)
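Note: PDX cells carrying CMV promoter-driven luciferase, viability read as total photon flux per second by IVIS imaging following D-luciferin, vehicle control 0.1% DMSO.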

SMILES | cell viability [1] | cell viability [2] | cell viability [3] | cell viability [4] | cell viability [5] | cell viability [6] | cell viability [7] | cell viability [8] | cell viability [9]
Cc1cc2c(s1)=Nc1ccccc1NC=2N1CCN(C)CC1 [Olanzapine] | 90.18 ± 0.87 | 107 | 105 ± 2.8 | 88.7 | 88.6 ± 14 | 112 | 87.7 ± 4.5 | 90.9 ± 8.5 | 107 ± 16
COc1ccc(-n2nc(C(N)=O)c3c2C(=O)N(c2ccc(N4CCCCC4=O)cc2)CC3)cc1 [Apixaban] | 100.8 ± 0.64 | 113 | 93.5 ± 17 | 173 | 149 ± 8.9 | 82.4 | 90.7 ± 6.2 | 97.6 ± 8.3 | 85.2 ± 14
CS(=O)(=O)Nc1ccc([N+](=O)[O-])cc1Oc1ccccc1 [Nimesulide] | 146 ± 23 | 117 | 80.56 ± 0.45 | 104 | 109 ± 4.1 | 144 | 81.5 ± 15 | 107 ± 13 | 92.5 ± 2.9
c1ccc(-c2ccc(C(c3ccccc3)n3ccnc3)cc2)cc1 (stereo not given) [Bifonazole] | 93.4 ± 4.3 | 108 | 74 ± 1.6 | 95.3 | 84.3 ± 22 | 108 | 149 ± 50 | 121 ± 1.4 | 126 ± 20
CCCC(C(=O)OCCN(CC)CC)(c1ccccc1)c1ccccc1.Cl [SKF 525A (hydrochloride)] | 103 ± 33 | 123 | 93.8 ± 1.2 | 66.3 | 103 ± 28 | 130 | 61.5 ± 5.9 | 99.1 ± 11 | 119.8 ± 0.2
COc1cc(C=CC(=O)N2CCN(CC(=O)N3CCCC3)CC2)cc(OC)c1OC.O=C(O)C=CC(=O)O [Cinepazide maleate] | 90.6 ± 5.7 | 130 | 94.4 ± 8.9 | 94.4 | 81.9 ± 12 | 106 | 121 ± 8.9 | 111 ± 17 | 102 ± 8.3
CN=C(NC#N)NCCSCc1nc[nH]c1C [Cimetidine] | 136 ± 22 | 124 | 93.85 ± 0.84 | 101 | 102 ± 16 | 115 | 88.1 ± 5.3 | 87.8 ± 19 | 120 ± 4.4
NC1CN(c2c(F)cc3c(=O)c(C(=O)O)cn(C4CC4F)c3c2Cl)CC12CC2.O (stereo not given) [Sitafloxacin Hydrate] | 83.3 ± 48 | 95.5 | 111 ± 13 | 90.5 | 116.6 ± 0.93 | 122 | 88.8 ± 9.9 | 95.6 ± 27 | 119 ± 4.7
CNC(=O)[C@H](Cc1ccccc1)NC(=O)[C@H](CC(C)C)[C@H](CSc1cccs1)C(=O)NO [Batimastat (BB-94)] | 94.3 ± 12 | 88.2 | 78.2 ± 20 | 95.3 | 127 ± 3.9 | 67 | 127 ± 16 | 72 ± 22 | 175 ± 0.83
N[C@@H](Cc1cc(I)c(Oc2cc(I)c(O)c(I)c2)c(I)c1)C(=O)O [L-Thyroxine] | 66.5 ± 44 | 151 | 114 ± 14 | 93.3 | 150 ± 56 | 136 | 85 ± 2.5 | 93.6 ± 27 | 177 ± 6.2
CS(=O)(=O)O.CS(=O)(=O)O.N=C(N)c1ccc2cc(OC(=O)c3ccc(N=C(N)N)cc3)ccc2c1 [Nafamostat Mesylate(FUT-175)] | 110 ± 13 | 82 | 43.9 ± 4.1 | 82.1 | 95.5 ± 20 | 98.4 | 106 ± 13 | 100 ± 34 | 105 ± 13
CNCC(O)C(O)C(O)C(O)CO.Cc1c(Nc2ncccc2C(=O)O)cccc1C(F)(F)F [Flunixin Meglumin] | 135 ± 49 | 120 | 141 ± 44 | 103 | 133 ± 14 | 105 | 77.6 ± 16 | 130 ± 17 | 107 ± 2.9
Cc1c(NC(=O)c2cccnc2)c(=O)n(-c2ccccc2)n1C [Nifenazone] | 115 ± 12 | 95.9 | 116 ± 42 | 114 | 103 ± 10 | 122 | 96.7 ± 4.5 | 93.9 ± 16 | 128 ± 6
CCOC(=O)c1ncn2c1CN(C)C(=O)c1cc(F)ccc1-2 [Flumazenil] | 114 ± 6.3 | 106 | 89.6 ± 18 | 96.8 | 93.9 ± 2.9 | 92.5 | 118 ± 17 | 103 ± 7.5 | 142 ± 15
O=C1CCC(N2C(=O)c3ccccc3C2=O)C(=O)N1 (stereo not given) [Thalidomide] | 144 ± 7.8 | 129 | 101 ± 4.3 | 103 | 129 ± 15 | 114 | 102 ± 4.3 | 103 ± 19 | 145 ± 15
S=C(NCc1ccc2c(c1)OCO2)N1CCN(c2ncnc3c2oc2ccccc23)CC1 [Amuvatinib (MP-470, HPK 56)] | 107 ± 48 | 120 | 40 ± 18 | 81.7 | 82 ± 9.2 | 84.3 | 73 ± 1.1 | 149 ± 3.3 | 75.2 ± 9.7
CN1CCC(=C2c3ccccc3CCn3c(C=O)cnc32)CC1 [Alcaftadine] | 94.1 ± 31 | 117 | 94.3 ± 18 | 86.9 | 120 ± 20 | 124 | 92.4 ± 10 | 97.9 ± 3.4 | 114 ± 6.9
CN(C)CCOC(C)(c1ccccc1)c1ccccn1.O=C(O)CCC(=O)O (stereo not given) [Doxylamine Succinate] | 122 ± 18 | 124 | 101 ± 14 | 101 | 90.5 ± 6.7 | 108 | 94.28 ± 0.33 | 97.4 ± 22 | 103.9 ± 0.48
COC(=O)Nc1nc2cc(C(=O)c3ccccc3)ccc2[nH]1 [Mebendazole] | 134 ± 45 | 110 | 119 ± 45 | 68.6 | 88.9 ± 15 | 177 | 103.3 ± 0.22 | 92.6 ± 18 | 110.3 ± 0.28
CC(=O)NC(CS)C(=O)O (stereo not given) [Acetylcysteine] | 91.6 ± 7.3 | 113 | 94.3 ± 16 | 90 | 97.3 ± 27 | 118 | 89.98 ± 0.47 | 124 ± 1.8 | 96.8 ± 14

From the supplement of paper PMC6992640
